The campaign covered roughly 220,000 compounds. About 2,000 (0.91%) were called active. Not shown: some 2% with an inconclusive outcome. Cut-off read from the data, not from the text of the source: inconclusive = inhibition above about 80% without an active follow-up result; inactive = below that; test concentration not stated here. A selection follows. Entries with a potency or affinity are not part of this list.

The test in a line: M. tuberculosis H37Rv growth inhibitors, H37Rv strain (AID 1626).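 Note: bacteria incubated seven days before Alamar blue readout; 0% = bacteria only wells and 100% = bacteria with antibiotic wells.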 Particulars: hits give high values, concentration not given here.
Broadly, the inhibition is the relative decrease from the control value, in per cent. With `Cc1nn(C)c(C(=O)NNC(=S)NC2CCCCC2)c1Br`, the inhibition is 10.2% (inactive).

In the case of `Cc1ccc(NC(=O)COC(=O)CCNS(=O)(=O)c2ccc(C)c(C)c2)cc1`, the inhibition is -0.05% (inactive).

For the compound `CCCOc1cc(N(CC)CC)ccc1/C=C(/C#N)c1nc2ccc(C)cc2[nH]1`, the inhibition was 61.6% (inactive).

`CCN(CC)c1ccc(/C=C(/C#N)c2nc3ccc(C)cc3[nH]2)c(OC(C)C)c1`: the inhibition was 16.2% (inactive).

For `FC(F)(F)c1ccc(CN2C[C@@H]3C(c4ccccc4)C4(c5cccnc5)CC3(C4)[C@H]2c2ccccc2)cc1` (some centres not stated), the inhibition is 20.3% (inactive).

Turning to `COc1ccccc1S(=O)(=O)CC(O)COc1ccc(C#N)cc1` (configuration not stated), the inhibition is -1.05% (inactive).

In the case of `Cc1nccn1CC(=O)N/N=C/c1c[nH]c2ccccc12`, the inhibition is 3.79% (inactive).

As to `O=C(CCN1c2ccccc2Sc2ccccc21)Oc1ccccc1`, the inhibition is 22.8% (inactive).

Consider `COC(=O)c1ccc(OC(=O)CCN2c3ccccc3Sc3ccccc32)cc1`, for which the inhibition is 1.13% (inactive).

For the compound `CSCCC(NC(=O)c1ccccc1)c1nc(-c2ccccc2)no1` (configuration not stated), the inhibition is 2.56% (inactive).

For the compound `CCOc1cc(Br)ccc1S(=O)(=O)N1CCC(C(N)=O)CC1`, the inhibition is -1.13% (inactive).

Take `Cc1cccc(N=Nc2c(C)c(C#N)c(O)[nH]c2=O)c1`: the inhibition was -1.05% (inactive).

On to `CCOC(=O)c1ccc(N=Nc2c(C)c(C#N)c(O)[nH]c2=O)cc1`, for which the inhibition was 86.6% (inactive).

On to `Cc1ccc(C)c2[nH]c(=O)c(CN(CC3CCCO3)C(=S)NCc3ccco3)cc12` (configuration not stated), for which the inhibition was 1.36% (inactive).

Consider `c1ccc(COc2ccc(CNn3cnnc3)cc2)cc1`, for which the inhibition is -2.39% (inactive).

On to `COc1cccc(-c2nc(Oc3cccc(C)c3C)c3ccccc3n2)c1O`, for which the inhibition was -7.68% (inactive).

Take `Cc1nc(SCC(=O)NCc2ccccc2)c2oc3ccccc3c2n1`: the inhibition was -1.12% (inactive).

Regarding `CCOC(=O)N1C2=NC(C(=O)OC)=C(C(=O)OC)[C@@H]3N(Cc4ccccc4)c4ccccc4[C@]23C[C@H]1C(=O)OC`, the inhibition is -6.13% (inactive).

As to `Cc1ccc(-n2cnnn2)cc1Cl`, the inhibition is -4.47% (inactive).

For `Cc1ccc(C(=O)c2cn(-c3ccc(F)c(Cl)c3)nn2)cc1`, the inhibition was 0.59% (inactive).

On to `O=C(c1cn(-c2ccc(Cl)c(Cl)c2)nn1)C1CC1`, for which the inhibition is 12.8% (inactive).

For the compound `CN1CCN(c2ccc(C(=O)c3ccc(F)cc3)cc2)CC1`, the inhibition is 1.19% (inactive).

For `Cc1c(-n2c(O)c(C3=c4ccccc4=NC3=O)sc2=O)c(=O)n(-c2ccccc2)n1C`, the inhibition was 1.59% (inactive).

`N/C(=N\OC(=O)c1cc(Cl)ccc1Cl)c1ccncc1`: the inhibition is -3.7% (inactive).

As for `CS(=O)(=O)N(Cc1ccc(Cl)cc1)c1ccc(C(=O)N/N=C/c2cc3ccccc3nc2Cl)cc1`, the inhibition was -6.17% (inactive).

For `Cc1ccc(-n2nnnc2SCC(=O)Nc2sccc2C#N)cc1`, the inhibition is 0.42% (inactive).

Turning to `O=C(CN1C(=O)CCC1=O)NCC12CC3CC(CC(C3)C1)C2`, the inhibition was 0.8% (inactive).

Consider `Cc1ccc(N/C=C(\C#N)c2ccc(OCCCF)cc2)cc1`, for which the inhibition was 7.98% (inactive).

In the case of `Cc1nn(Cc2ccccc2Cl)c2sc(C(=O)NC(C)(C)C)cc12`, the inhibition is 7.48% (inactive).

Consider `CCC(CC)NC(=O)c1cc2c(C)nn(Cc3ccccc3Cl)c2s1`, for which the inhibition was -6.17% (inactive).

Take `COc1ccc(NC(=O)c2c(Cl)nc3ccccn23)cc1`: the inhibition was -0.46% (inactive).

As to `Cc1nc2ccccn2c1C(=O)N/N=C/c1ccc2c(c1)OCO2`, the inhibition is 1.58% (inactive).

Take `CC(C)(C)c1ccc(C(=O)OCCNC(=O)c2c(Cl)nc3ccccn23)cc1`: the inhibition is -10.6% (inactive).

On to `O=C(NCc1ccc2c(c1)OCO2)c1cnc2ccccn2c1=O`, for which the inhibition is -8.83% (inactive).

Turning to `CCNC(=O)c1c(C)nc2ccccn12`, the inhibition is -9.74% (inactive).

`Cc1nc2ccccn2c1C(=O)NCc1cccnc1`: the inhibition was -10.5% (inactive).

For `COCCn1c(=O)[nH]c2cc(C(=O)NCC3CCCO3)ccc2c1=O` (configuration not stated), the inhibition is -10.7% (inactive).

On to `COc1cc(C2NC(=O)NC(C)=C2C(C)=O)ccc1O` (configuration not stated), for which the inhibition was 5.67% (inactive).

`COC(=O)c1ccccc1NC(=O)NCc1cccnc1`: the inhibition is 2.42% (inactive).

Take `CCCC(C)C(=O)Nc1ccc(Cl)cc1Cl` (configuration not stated): the inhibition is -6.12% (inactive).

As to `Cc1ccc(NC(=O)CC(=O)NCCN2CCOCC2)cc1`, the inhibition was -6.87% (inactive).

Consider `CC(=O)c1ccc(OC(C)C)c(CSC(=N)N)c1`, for which the inhibition is -9.08% (inactive).

Consider `COc1ccccc1NS(=O)(=O)c1cccc(NC(=S)NCCN2CCOCC2)c1`, for which the inhibition is -2.29% (inactive).

Take `c1ccc2c(Nc3ccc4c(c3)OCCO4)c3c(nc2c1)CCC3`: the inhibition was 21.9% (inactive).

As to `Cc1ccc2nc3c(c(Nc4ccc5c(c4)OCCO5)c2c1)CCC3`, the inhibition was 59.8% (inactive).

Consider `CSc1snc(SCC(N)=O)c1C#N`, for which the inhibition is -4.47% (inactive).

Regarding `N#Cc1c(SCC(N)=O)nsc1SCc1ccc(Cl)cc1`, the inhibition was -0.48% (inactive).

With `C/C=C/C(=O)OCC(=O)Nc1cccc(Br)c1`, the inhibition was -3.94% (inactive).

For `COc1ccc(NC(=O)C(C)Sc2nnc3c4c(nc(-c5ccc(OC)cc5)n23)CC(C)(C)OC4)cc1` (configuration not stated), the inhibition is 4.37% (inactive).

`CC(C)CNC(=S)N1CCN(Cc2ccc3c(c2)OCO3)CC1`: the inhibition was -8.68% (inactive).

As to `Cc1ccc(NC(=O)c2cc3c(s2)CCCC3)cc1`, the inhibition is -5.85% (inactive).

Regarding `CCC1C(=O)N=C(SCC(=O)Nc2ccccc2)NC1=O` (configuration not stated), the inhibition was -8% (inactive).

As to `CCC1C(=O)N=C(SCC(=O)Nc2ccc(C(=O)OC)cc2)NC1=O` (configuration not stated), the inhibition is 8.73% (inactive).

As to `COc1ccccc1NC(=O)c1ccc(NC(=O)c2cc3c(s2)CCC3)cc1`, the inhibition is 0.63% (inactive).

Turning to `COc1ccc(NC(=O)c2cc3ccccc3o2)cc1`, the inhibition is 8.56% (inactive).

In the case of `CCOC(=O)c1ccc(NC(=O)Nc2ccc(F)cc2)cc1`, the inhibition was -14.9% (inactive).

With `CCOC(=O)c1ccc(NC(=O)CNC(=O)c2ccccc2)cc1`, the inhibition was 0.26% (inactive).

As to `CCC(=O)Nc1ccc(NC(=O)c2cc3ccccc3o2)cc1`, the inhibition is 8.98% (inactive).

Regarding `COc1cccc(/C=N/NC(=O)CN(CCc2ccccc2)S(=O)(=O)c2ccc(NC(C)=O)cc2)c1`, the inhibition is 0.86% (inactive).

For `COc1ccc(/C=N/NC(=O)c2cccnc2)cc1CN1CCc2cc(OC)c(OC)cc2C1C` (configuration not stated), the inhibition was 1.27% (inactive).

Consider `Cc1cc(C)n2nc(C(=O)OCC(=O)c3cc(C)n(CC4CCCO4)c3C)nc2n1` (configuration not stated), for which the inhibition is -11.1% (inactive).

For the compound `CC(=O)c1ccc(NC(=O)N2C3CCC2CC(O)(c2cccnc2)C3)cc1` (configuration not stated), the inhibition was -0.55% (inactive).

As to `CCOC(=O)c1ccc(-c2ccc(/C=N/NC(=O)CN(c3ccccc3Cl)S(C)(=O)=O)o2)cc1`, the inhibition was 6.39% (inactive).

For the compound `NNC(=O)c1cnn(-c2ccccc2)c1-n1cccc1`, the inhibition was -3.69% (inactive).

Take `Cc1ccc(NC(=O)C(=O)NCc2ccc(/C=C(/C#N)C(=O)NCc3cccnc3)o2)cc1C`: the inhibition was 0.05% (inactive).

With `CCOC(=O)N1CCN(C(=O)CSCC(=O)N=c2sc3ccccc3n2C)CC1`, the inhibition was -1.11% (inactive).

Regarding `CC1CCC/C(=C\Nc2ccc(C(=O)O)cc2)C1=O` (configuration not stated), the inhibition was -6.3% (inactive).

With `CCOC(=O)c1ccc(NC(=O)COC)cc1`, the inhibition was 79.3% (inactive).

On to `CCOC(=O)c1ccc(NC(=O)Nc2ccc(Cl)cn2)cc1`, for which the inhibition is -5.47% (inactive).

On to `CCCOC(=O)c1ccc(NC(=O)CC(C)(C)C)cc1`, for which the inhibition is -1.14% (inactive).

Regarding `CC1CCC/C(=C\Nc2ccc(O)cc2)C1=O` (configuration not stated), the inhibition was -13% (inactive).

Turning to `CCOC(=O)Cc1nc2ccccc2[nH]1`, the inhibition was -10.4% (inactive).

Take `CCOC(=O)c1ccc(NC(=O)c2cc(F)c(F)cc2Cl)cc1`: the inhibition was 2.44% (inactive).

As to `CCOC(=O)c1ccc(NCc2nc3ccccc3n2C)cc1`, the inhibition was 51.7% (inactive).

In the case of `Cc1ccc(Nc2nc(C(=O)N3CCC(C(=O)N4CCN(C)CC4)CC3)cs2)cc1`, the inhibition is -9.19% (inactive).

For the compound `O=C(NCC1CCCO1)c1sc2cc(Cl)ccc2c1Cl` (configuration not stated), the inhibition was 10.4% (inactive).

With `CCN1CCN(C(=O)c2nn(-c3ccc(C)cc3)c(=O)c3c2c2ccccc2n3C)CC1`, the inhibition was 1.02% (inactive).

For `CC(=O)c1c(C)[nH]c(C(=O)CSc2nnc(-c3ccccc3)n2Cc2ccc3c(c2)OCO3)c1C`, the inhibition was 0.21% (inactive).

In the case of `CN1CCC(N2CCN(c3cccc(C(F)(F)F)c3)CC2)CC1`, the inhibition was -9.94% (inactive).

For the compound `S=c1[nH]nc(Cc2ccccc2)n1-c1ccc(Cl)cc1`, the inhibition is -10.8% (inactive).

With `NNc1nc2ccc(Cl)cc2s1`, the inhibition was 52.6% (inactive).

In the case of `Cn1c(=O)c2c(nc(N/N=C/c3cccs3)n2Cc2ccccc2)n(C)c1=O`, the inhibition was 3.67% (inactive).

Consider `CCOC(=O)c1ccc(NC(=O)CNC(=O)C2CCCCC2)cc1`, for which the inhibition was -1.48% (inactive).

In the case of `O=c1[nH]c(Nc2ccccc2)cc2ccccc12`, the inhibition was -8.22% (inactive).

`CCOC(=O)c1ccc(NC(=O)CCC(=O)OC)cc1`: the inhibition is 72.2% (inactive).

For `CCCOC(=O)c1ccc(NC(=O)C(CC)CC)cc1`, the inhibition is 0.89% (inactive).

Consider `CCOC(=O)c1ccc(NC(=O)COc2ccccc2CNCCO)cc1`, for which the inhibition is 91.9% (inactive).

Consider `CCOC(=O)c1ccc(NC(=O)COc2ccccc2CNC2CCCC2)cc1`, for which the inhibition was 11.1% (inactive).

For the compound `O=c1[nH]c(Nc2ccc(F)cc2)cc2ccccc12`, the inhibition was 3.27% (inactive).

On to `CCOC(=O)c1ccc(NC(=O)C2CCN(S(=O)(=O)CC)CC2)cc1`, for which the inhibition was 51.8% (inactive).

For the compound `COc1ccccc1NC(=O)CCC(=O)N/N=C(/C)c1ccc(C)cc1`, the inhibition is 0.52% (inactive).

In the case of `O=C(N/N=C/c1ccccn1)C(=O)N1CCCCCC1`, the inhibition was -1.83% (inactive).

Consider `O=C(CSc1ncccn1)N1CCCc2ccccc21`, for which the inhibition is -8.67% (inactive).

For `CCCCN(C(=O)c1c(C)[nH]c(C(=O)OCC)c1C)c1ccccc1`, the inhibition is -3.19% (inactive).

Turning to `COc1ccc(-n2c(=O)c3ccccc3n(CC(=O)c3ccccc3)c2=O)cc1OC`, the inhibition is -3.99% (inactive).

For the compound `C/C(=N\NC(=O)C1CC1(C)c1ccccc1)c1ccco1` (configuration not stated), the inhibition is 5.62% (inactive).

`Cn1ncc(C#N)c1NC(=O)c1nn2cccnc2c1Cl`: the inhibition was 6.92% (inactive).

The values are drawn from PubChem BioAssay AID1626 (SRMLSC, 2009).
